In the supplement of paper PMC6555819 one finds PBM binding z-score data, which are given here for seven sequences.

Assay in all cases: PBM binding z-score (relative to random genomic background probes); higher = stronger binding; sequences stand for … in GC…GCGATTGACAGCGTAGAATGAAGG
For assay [1], the system named is RARb homodimer (NR concentration 270 nM). The essentials:
(§1)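 Scanned fluorescence from custom Agilent 4×180K protein-binding microarrays was regression-normalized. Binding z-scores use random background probes as reference. Ligand-free nuclear receptor dimers were incubated on the arrays for 1 h and detected with antibodies against each partner (one per run).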

For assay [2], the system named is RARg:RXRa (NR concentration 270 nM, RXRa partner concentration 90 nM). The essentials: as §1
For assay [3], the system named is RARg homodimer (NR concentration 270 nM). The essentials: as §1
Assay [4] concerns RXRa DBDmut IVT, anti-RXR (DBD mutation: RXRa K156A/R161A, NR concentration 90 nM). The gist of the method: as §1
In assay [5] the test system is RXRa homodimer (NR concentration 180 nM). The essentials: as §1
Assay [6] deals with THRa:RXRa (NR concentration 90 nM, RXRa partner concentration 90 nM). The gist of the method:
as §1

Assay [7] relates to THRa homodimer (NR concentration 90 nM). The essentials: as §1
Assay [8] concerns VDR homodimer (NR concentration 270 nM). The gist of the method: as §1

As to CCTACTGGGCCATCAGGTAATTGATATCAACGTT, the PBM binding z-score was 0.184 in assay [1]; -0.0181 in assay [2]; 0.255 in assay [3]; -0.203 in assay [4]; -0.166 in assay [5]; 0.522 in assay [6]. Further, the PBM binding z-score in assay [7] is 0.334; in assay [8] it was -0.212.

Turning to GATACAGGGCCAAGGCCAGAGTACGCGTATTGAT, the PBM binding z-score in assay [1] is 0.738; in assay [2], 0.109; in assay [3] it was 0.599; in assay [4], -0.254; in assay [5] it was 0.197; in assay [6], -0.171. In addition, the PBM binding z-score in assay [7] is -0.281; in assay [8], -0.147.

As for ACAGACAGGTGAGTGAAGCTAACTCAGCTGGACG, the PBM binding z-score in assay [1] was -0.638; in assay [2], -0.0417; in assay [3], 0.288; in assay [4], -0.672; in assay [5], -0.0844; in assay [6], -0.381. For the same sequence, the PBM binding z-score in assay [7] was -1.16; in assay [8], -1.08.

Turning to CCTAATTGGTCAGGAGGTCACACACCGGATATGA, the PBM binding z-score in assay [1] was 4.46; in assay [2], 4.97; in assay [3], 4.47; in assay [4], 1.33; in assay [5], 4.88; in assay [6], 3.69. For the same sequence, the PBM binding z-score is 2.45 in assay [7] and 2.62 in assay [8].

In the case of CTCGAAAGGTCGGGTGAGGTGAGTATACGGATAA, the PBM binding z-score was 3.12 in assay [1]; 3.42 in assay [2]; 3.43 in assay [3]; 0.73 in assay [4]; 3.05 in assay [5]; 5.11 in assay [6]. Also, the PBM binding z-score in assay [7] amounted to 1.91; in assay [8], 0.829.

For the sequence TCTGCTAGGTCAACGATGGTCGGCTAATCTGCTA, the PBM binding z-score in assay [1] came to 3.13; in assay [2] it was 3.75; in assay [3], 5.24; in assay [4] it was 0.92; in assay [5] it was 2.64; in assay [6], 2.7. Further, the figures for the PBM binding z-score in assay [7] and in assay [8] were 0.478 and -0.232, respectively.

In the case of CAGCCTAGGTCAGGGACAGTATAGGAGGAACGTT, the PBM binding z-score is 2.6 in assay [1]; 3.02 in assay [2]; 3.8 in assay [3]; 0.364 in assay [4]; 1.77 in assay [5]; 2.37 in assay [6]. For the same sequence, the figures for the PBM binding z-score in assay [7] and in assay [8] were 0.952 and 0.0373, respectively.
